Measured potencies and affinities stand elsewhere. Results filed as inconclusive are left out. Activity calls are given as the source filed them.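 The calls were made as follows, unless noted: active = a dose-response fit showing signal loss, with half-maximal concentration no higher than twice the top tested dose; inconclusive = flat fit between 30% and 70% signal loss, or poor fit; inactive = the rest.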
What was measured:
[1] = fungal growth arrest, C. neoformans – Alamar Blue, cherry-picks, dose response (AID 686998;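 active = falling signal with fitted half-maximal potency no higher than twice the top valid tested dose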)
[2] = C. neoformans lysis by adenylate kinase leakage – AK release luminescence, cherry-picks, dose response (AID 687000;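 active = fitted dose curve reaches 40% lysis signal rise at or below the highest valid concentration tested for that sample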;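 also: luminescent detection of adenylate kinase leaking from lysed yeast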)
[3] = viability loss in HepG2 hepatoma cells – cell-based, cherry-picks, set 2, cytotoxicity control, dose response (AID 687002)
[4] = viability loss in HeLa cells – cell-based, ATP luminescence, cherry-pick samples, cytotoxicity control, dose response (AID 687004;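 active = a fitted half-maximal concentration no higher than twice the top valid tested dose, with signal falling as cells die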)

Measured: outcome

C[C@@H]1CN([C@@H](C)CO)C(=O)c2cccc(NS(C)(=O)=O)c2O[C@@H]1CN(C)C(=O)Nc1ccc2c(c1)OCO2
inactive: [1] | [2] | [3]

C[C@@H]1CN([C@@H](C)CO)S(=O)(=O)c2ccc(-c3ccccc3)cc2O[C@H]1CN(C)C(=O)C1CCCCC1
inactive: [1] | [2] | [3]

Cc1ccccc1CN(C)C[C@H]1OCc2cn(nn2)CCCC(=O)N([C@@H](C)CO)C[C@H]1C
inactive: [1] | [2] | [3]

COc1ccc(C(=O)NC(=S)Nc2cccc(Cl)c2N2CCOCC2)cc1[N+](=O)[O-]
inactive: [1] | [2] | [3]

CC(C)NC(=O)Nc1ccc2c(c1)C(=O)N([C@@H](C)CO)C[C@H](C)[C@@H](CN(C)Cc1ccc3c(c1)OCO3)OCCCC[C@@H](C)O2
inactive: [1] | [2] | [3]

COc1ccc(C#Cc2ccc3c(c2)O[C@@H](CN(C)C(C)=O)[C@@H](C)CN([C@H](C)CO)S3(=O)=O)cc1
inactive: [1] | [2] | [3]

C[C@@H]1CN([C@@H](C)CO)S(=O)(=O)c2ccc(C#Cc3ccccn3)cc2O[C@H]1CN(C)Cc1ccccc1
inactive: [1] | [2] | [3]

COc1ccccc1CN1CC[C@H]2[C@H](CO)Nc3ccc(C#Cc4ccccc4)cc3[C@H]21
inactive: [1] | [2] | [3]

COc1cc(C(=O)Oc2ccccc2N)cc(OC)c1OC
inactive: [1] | [2] | [3]

O=C1CCC(C(=O)Nc2cccc(C(F)(F)F)c2)N1 (centres undefined)
inactive: [1] | [2] | [3]

CCOc1ccc(C(=O)NC(=S)Nc2ccccc2N2CCC(C)CC2)cc1[N+](=O)[O-]
inactive: [1] | [2] | [3]

C[C@@H]1CCCCO[C@H](CN(C)Cc2ccc3c(c2)OCO3)[C@H](C)CN([C@H](C)CO)C(=O)c2cc(NC(=O)Nc3cccc4ccccc34)ccc2O1
inactive: [1] | [2] | [3]

O=C(Nc1ccc(F)cc1)N1C[C@@H]2[C@H](c3ccccc31)[C@H](CO)N2Cc1cocn1
inactive: all assays above

N#Cc1ccc(C23CC4(C2)[C@H](CN(Cc2ccc(-c5ccccc5)cc2)[C@@H]4c2ccccc2)C3c2ccc(C(F)(F)F)cc2)cc1 (some centres undefined)
inactive: all assays above

Cc1ccc(NC(=O)C2(C)CCN2C(=O)C2CCCCC2)cc1C (centres undefined)
inactive: all assays above

O=C(N[C@H]1CC[C@@H](CCn2cc(-c3ccccc3)nn2)O[C@@H]1CO)c1cnccn1
inactive: all assays above

COc1ccc(CN(C)C[C@@H]2Oc3c(NC(=O)Nc4cccc5ccccc45)cccc3C(=O)N([C@@H](C)CO)C[C@@H]2C)cc1
inactive: all assays above

CCCC(=O)N1CCCC1(C)C(=O)Nc1ccc(C)c(C)c1 (centres undefined)
inactive: all assays above

O=C(C[C@H]1CC[C@@H]2[C@H](COC[C@@H](O)CN2Cc2cccc(C(F)(F)F)c2)O1)NCc1ccc(Cl)cc1
inactive: all assays above

CC(C)NC(=O)Nc1cccc2c1O[C@H](CN(C)C)[C@H](C)CN([C@H](C)CO)C2=O
inactive: all assays above

Cc1noc(C)c1NC(=O)N(C)C[C@@H]1Oc2ccc(NC(=O)C3CC3)cc2CC(=O)N([C@H](C)CO)C[C@@H]1C
inactive: all assays above

C[C@@H]1CN([C@@H](C)CO)C(=O)c2cc(-c3cncnc3)cnc2O[C@H]1CN(C)C(=O)Cc1ccccc1
inactive: all assays above

COc1ccc(NC(=O)N(C)C[C@H]2OCc3ccccc3-c3c(n(C)c4ccccc34)C(=O)N([C@H](C)CO)C[C@@H]2C)cc1
inactive: all assays above

CCC(=O)N1[C@@H]2Cn3c(ccc(C4=CCCCC4)c3=O)[C@H]1[C@@H](C(=O)N[C@H](C)c1ccccc1)[C@@H]2CO
inactive: all assays above

C[C@H]1CCCCO[C@H](CN(C)Cc2ccncc2)[C@@H](C)CN([C@@H](C)CO)C(=O)c2cc(NC(=O)CCCN(C)C)ccc2O1
inactive: all assays above

C=CCNC(=O)CN(c1ccc(F)cc1)S(=O)(=O)c1ccc(OC)cc1
inactive: all assays above

CC(=O)N1[C@@H]2CN(S(=O)(=O)c3ccccc3F)c3ccccc3[C@@H]2[C@@H]1CO
inactive: all assays above

COc1ccccc1C(=O)N1C[C@H]2[C@@H](c3ccccc31)[C@@H](CO)N2C(=O)Cc1ccccc1
inactive: all assays above

O=C(NCCc1ccccc1)[C@H]1[C@H](CO)[C@H]2Cn3c(cccc3=O)[C@@H]1N2C(=O)C1CCC1
inactive: all assays above

Cc1ccc(N(CC(N)=O)S(=O)(=O)c2ccc(F)cc2)cc1
inactive: all assays above

O=C(Nc1cccc(F)c1)N[C@H]1CC[C@H](CCNS(=O)(=O)c2cccc(Cl)c2)O[C@@H]1CO
inactive: all assays above

O=C(NC[C@@H]1[C@H](c2ccccc2)[C@@H](CO)N1C(=O)Cc1cccnc1)C1CCC1
inactive: all assays above

Cc1ccc(NC(=O)C2(C)CCCN2CC(C)C)cc1C (centres undefined)
inactive: all assays above

O=C(C[C@@H]1CC[C@@H]2[C@H](COC[C@H](O)CN2Cc2cccc(C(F)(F)F)c2)O1)NCc1ccc(Cl)cc1
inactive: all assays above

C[C@@H]1CN([C@H](C)CO)C(=O)c2cc(NC(=O)Nc3cccc4ccccc34)ccc2O[C@@H](C)CCCCO[C@@H]1CN(C)Cc1ccc2c(c1)OCO2
inactive: all assays above

COCC(=O)NC[C@@H]1N[C@@H](CO)[C@H]1c1ccc(C2=CCCC2)cc1
inactive: all assays above

C[C@@H]1CN([C@@H](C)CO)C(=O)c2cccc(N(C)C)c2O[C@H]1CN(C)C(=O)Nc1ccc(C(F)(F)F)cc1
inactive: all assays above

C[C@H](CO)N1C[C@H](C)[C@@H](CN(C)C(=O)c2cccc(F)c2)Oc2cc(-c3cncnc3)ccc2S1(=O)=O
inactive: all assays above

Cc1ccc(S(=O)(=O)Nc2ccc3c(c2)C(=O)N([C@@H](C)CO)C[C@H](C)[C@H](CN(C)C(=O)Nc2ccc(C(F)(F)F)cc2)O3)cc1
inactive: all assays above

CO[C@@H](CN(C)Cc1ccc2c(c1)OCO2)[C@@H](C)CN(C(=O)c1ccccc1)[C@H](C)CO
inactive: all assays above

CN(C)C(=O)c1ccc(-c2ccc([C@H]3[C@H]4CN(CCC(F)(F)F)CCCCN4[C@H]3CO)cc2)cc1
inactive: all assays above

C[C@@H]1CCCCO[C@@H](CN(C)Cc2ccncc2)[C@@H](C)CN([C@@H](C)CO)C(=O)c2cc(NC(=O)c3ccncc3)ccc2O1
inactive: all assays above

O=C(O)C[C@@H]1CC[C@@H]2[C@H](COC[C@H](O)CN2S(=O)(=O)c2ccc(F)cc2)O1
inactive: all assays above

O=C(C[C@@H]1CC[C@@H]2[C@H](COC[C@H](O)CN2S(=O)(=O)c2ccc(Oc3ccccc3)cc2)O1)NC1CCC1
inactive: all assays above

CNC[C@@H]1OCCCC[C@H](C)Oc2ccc(NC(=O)c3ccccc3)cc2C(=O)N([C@@H](C)CO)C[C@@H]1C
inactive: all assays above

CNC(=O)C[C@@H]1CC[C@@H]2[C@H](COC[C@@H](O)CN2C(=O)Nc2ccc3c(c2)OCO3)O1
inactive: all assays above

Cc1cccc(C)c1NC(=O)CNC(=O)C(C)N1CCCCC1 (centres undefined)
inactive: all assays above

COc1ccccc1CNC(=O)C[C@@H]1CC[C@@H]2[C@H](COc3ccc(NC(C)=O)cc3C(=O)N2C)O1
inactive: all assays above

COCCNC(=O)C[C@@H]1CC[C@H]2[C@@H](COC[C@H](O)CN2Cc2cccc(-c3ccncc3)c2)O1
inactive: all assays above

COc1ccc(S(=O)(=O)Nc2ccc3c(c2)C(=O)N([C@H](C)CO)C[C@H](C)[C@H](CN(C)C(=O)Nc2ccccc2)O3)cc1
inactive: all assays above

C[C@@H]1CN([C@H](C)CO)C(=O)Cc2cc(NC(=O)Nc3cccc4ccccc34)ccc2O[C@@H]1CN(C)Cc1ccc(C(=O)O)cc1
inactive: all assays above

COc1ccccc1-c1cnc2c(c1)C(=O)N([C@H](C)CO)C[C@@H](C)[C@H](CN(C)Cc1cncnc1)O2
inactive: all assays above

C[C@@H]1CN([C@@H](C)CO)C(=O)CCCn2nncc2CO[C@H]1CN(C)Cc1cccc(C(F)(F)F)c1
inactive: all assays above

O=C(NC(=S)Nc1ccc(CN2CCOCC2)cc1)c1ccccc1[N+](=O)[O-]
inactive: all assays above

Reference: PubChem BioAssay
